For 36 molecules, Potency and outcome results are on record in PubChem BioAssay (Tox21).

Where “and” joins values, the source holds several entries; their conditions need not be identical. Equal entries are not always repeated. Records with an inconclusive call do not appear. Some compounds were tested as several samples or in several runs, with calls that do not always agree. Calls of active or inactive are those of the source. Unless noted, calls follow the shape of the dose curve; as a rule, active = well fitted curve in the direction sought with a large enough effect in the repeat runs; inconclusive = weak or mixed curves; inactive = no such curve, though single readings can be large; an effect the other way counts as inactive or inconclusive.

Experiment [1] in a line: qHTS assay to identify small molecule antagonists of the thyroid receptor (TR) signaling pathway - cell viability counter screen (AID 743064). Also: nearly all actives have a fitted effect of over 50% in size. Also: potency is read from the fitted curve at half-maximal effect. The gist of the method: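 GH3.TRE-Luc cells, 4 h pre-plating; cpd + T3 1 nM final; 37 °C 23.5 h; CellTiter-Fluor 30 min; fluorescence read.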
Experiment [2] is described as follows: qHTS assay to identify small molecule antagonists of the thyroid receptor (TR) signaling pathway (AID 743065). Also: nearly all actives have a fitted effect of over 55% in size. Also: potency is read from the fitted curve at half-maximal effect. The procedure, abridged:
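GH3.TRE-Luc rat pituitary cells (two TREs driving luciferase) were dosed with compound, then stimulated with 1 nM T3 (final) for 23.5 h at 37 C. ONE-Glo luminescence was the read-out, with CellTiter-Fluor fluorescence as the cytotoxicity counter-screen.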

For experiment [3], the system named is thyroid hormone receptor (rat, GH3 cells). Kind of experiment: qHTS assay to identify small molecule agonists of the thyroid receptor (TR) signaling pathway (AID 743066; calls by dose curve).
Experiment [4] is described as follows: qHTS assay to identify small molecule antagonists of the estrogen receptor alpha (ER-alpha) signaling pathway - cell viability counter screen (AID 743074; calls by dose curve;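 also: HEK293 cells carrying ER-alpha-UAS-bla reporter stimulated with 17beta-estradiol; nearly all actives have a fitted effect of over 45% in size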).
The nature of experiment [5]: qHTS assay to identify small molecule antagonists of the estrogen receptor alpha (ER-alpha) signaling pathway using the BG1 cell line - cell viability counter screen (AID 743081).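 Also: compound given together with 17beta-estradiol as the ER stimulus; series mostly up to about 70 µM; nearly all actives have a fitted effect of over 45% in size.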
The next experiment deals with Aromatase (Homo sapiens) (UniProt P11511). Kind of experiment: qHTS assay to identify aromatase inhibitors (AID 743083). Also: series mostly up to about 70 µM; nearly all actives have a fitted effect of over 55% in size.
Experiment [6] has as its target Estrogen receptor (Homo sapiens) (UniProt P03372). In words: qHTS assay to identify small molecule antagonists of the estrogen receptor alpha (ER-alpha) signaling pathway (AID 743069; active = well fitted curve in the direction sought with a large enough effect in the signal ratio in the repeat runs, not every such curve was filed as active; the % refers to the signal ratio). The gist of the method: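 HEK293 ER-alpha-UAS-bla GripTite cells, held overnight in 2% charcoal-stripped FBS, 5,000 cells/well, preincubated 4 h, then compound plus 17beta-estradiol for 18 h at 37C. Beta-lactamase read by LiveBLAzer B/G FRET substrate, 2 h at room temperature.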

For experiment [7] the target is unchanged. Kind of experiment: qHTS assay to identify small molecule agonists of the estrogen receptor alpha (ER-alpha) signaling pathway (AID 743075; calls by dose curve).
For experiment [8] the target is unchanged. Kind of experiment: qHTS assay to identify small molecule agonists of the estrogen receptor alpha (ER-alpha) signaling pathway using the BG1 cell line (AID 743079). Also: nearly all actives have a fitted effect of over 20% in size. Also: potency is read from the fitted curve at half-maximal effect.
Experiment [9] is described as follows: qHTS assay to identify small molecule antagonists of the estrogen receptor alpha (ER-alpha) signaling pathway using the BG1 cell line (AID 743080; calls by dose curve;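 also: BG1 cells stimulated with 17beta-estradiol alongside compound; series mostly up to about 70 µM; nearly all actives have a fitted effect of over 25% in size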). The gist of the method: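 BG1-Luc-4E2 cells (endogenous full-length ER-alpha, 4xERE luciferase) hormone-starved 5 days in charcoal-stripped FBS, plated 4,000/well for 24 h, then compound plus 17beta-estradiol for 21.5 h at 37 C; ONE-Glo luminescence read.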

Sequence of Estrogen receptor (Homo sapiens) (P03372 whole entry, looked up): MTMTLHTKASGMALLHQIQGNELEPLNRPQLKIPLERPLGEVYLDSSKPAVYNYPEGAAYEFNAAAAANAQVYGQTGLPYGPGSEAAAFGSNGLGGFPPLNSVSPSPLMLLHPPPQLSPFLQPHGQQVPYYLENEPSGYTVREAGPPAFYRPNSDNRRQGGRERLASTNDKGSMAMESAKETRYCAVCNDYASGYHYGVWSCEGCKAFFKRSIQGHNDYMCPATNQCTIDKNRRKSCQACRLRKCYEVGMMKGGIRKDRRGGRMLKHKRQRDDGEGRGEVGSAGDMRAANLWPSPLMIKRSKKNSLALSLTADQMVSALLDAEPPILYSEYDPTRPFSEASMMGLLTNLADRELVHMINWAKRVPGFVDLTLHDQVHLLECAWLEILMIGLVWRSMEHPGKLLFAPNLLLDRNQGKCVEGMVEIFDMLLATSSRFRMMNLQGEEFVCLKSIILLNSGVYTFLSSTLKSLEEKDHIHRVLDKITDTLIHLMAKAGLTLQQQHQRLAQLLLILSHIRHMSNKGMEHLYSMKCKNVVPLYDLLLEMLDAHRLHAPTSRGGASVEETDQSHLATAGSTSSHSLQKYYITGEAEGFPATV
Sequence of Aromatase (Homo sapiens) (P11511 whole entry, looked up): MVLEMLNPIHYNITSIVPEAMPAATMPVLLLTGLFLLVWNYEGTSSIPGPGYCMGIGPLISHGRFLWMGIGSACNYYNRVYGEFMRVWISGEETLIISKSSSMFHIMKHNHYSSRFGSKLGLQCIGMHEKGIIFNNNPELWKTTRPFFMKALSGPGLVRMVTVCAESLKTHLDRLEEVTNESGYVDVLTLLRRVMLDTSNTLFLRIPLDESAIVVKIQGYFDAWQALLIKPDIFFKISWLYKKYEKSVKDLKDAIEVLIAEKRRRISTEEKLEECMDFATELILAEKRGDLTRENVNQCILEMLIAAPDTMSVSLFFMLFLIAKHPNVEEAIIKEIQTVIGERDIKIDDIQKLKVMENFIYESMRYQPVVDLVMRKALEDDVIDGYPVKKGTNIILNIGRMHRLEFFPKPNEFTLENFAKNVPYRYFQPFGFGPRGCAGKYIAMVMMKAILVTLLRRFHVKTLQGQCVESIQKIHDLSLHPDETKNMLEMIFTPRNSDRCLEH

As for `CN(C)N=O`, the Potency result (in experiment [1]; in [2]; in experiment [4]; in the experiment with Aromatase (Homo sapiens)) was “inactive” throughout. Further, the molecule was called inactive in experiment [3] and in experiment [5].

Consider `O=[N+]([O-])c1ccc(Oc2ccc(Cl)cc2Cl)cc1`, for which the Potency result (in experiment [1]; in experiment [2]; in experiment [4]; in the experiment with Aromatase (Homo sapiens)) was “inactive” in each case. Also, the molecule was called inactive in experiment [3] and in experiment [5].

On to `COCCl`, for which the Potency result (in experiment [1]; in experiment [2]; in experiment [4]; with Aromatase (Homo sapiens)) was “inactive” each time. Also, the call in experiment [3] and in experiment [5] was inactive.

For the molecule `CC1OC(C)OC(C)O1` (stereo unspecified), the Potency entry (in experiment [4]; with Aromatase (Homo sapiens)) was “inactive” throughout. In addition, the call in experiment [5] was inactive.

For the molecule `Nc1ccc(Cc2ccc(N)cc2)cc1`, the Potency entry (in experiment [1]; in experiment [2]; in [4]; with Aromatase (Homo sapiens)) was “inactive” in each case. For the same molecule, the result in experiment [3] and in experiment [5] was inactive.

Consider `Oc1ccccc1Cl`, for which the Potency entry (in experiment [1]; in [2]; in [4]; with Aromatase (Homo sapiens)) was “inactive” in each case. Besides, the result in experiment [3] and in experiment [5] was inactive.

With `O=c1ccc(=O)[nH][nH]1`, the Potency result (in experiment [1]; in experiment [2]; in [4]; with Aromatase (Homo sapiens)) was “inactive” in each case. The result in experiment [3] and in experiment [5] was inactive.

Consider `CC(C)(C)OOC(C)(C)C`, for which the Potency result in [2], in experiment [6], in experiment [4], in experiment [7], in experiment [8] and in experiment [9] was “inactive” each time. Also, in the experiment with Aromatase (Homo sapiens), the Potency entry was “inactive”. Moreover, the outcome in [3] and in experiment [5] was inactive.

Regarding `CCCCN(CCCC)SN(C)C(=O)Oc1cccc2c1OC(C)(C)C2`, the Potency result in experiment [1] is “inactive and 24.3 µM (active)”; in [2] it was 21.7 µM (active); in experiment [8] it was “inactive and 54.5 µM (active)”. The Potency result (in [4]; in [7]; in experiment [9]; in the experiment with Aromatase (Homo sapiens)) was “inactive” throughout. In addition, the molecule was classed as inactive in [5].

As to `CC(C)(C)OOC(=O)c1ccccc1`, the Potency entry (in experiment [1]; in experiment [2]; in [4]; in the experiment with Aromatase (Homo sapiens)) was “inactive” in each case. In addition, the molecule was classed as inactive in experiment [3] and in [5].

For `Cn1cc(-c2ccccc2)c(=O)c(-c2cccc(C(F)(F)F)c2)c1`, the Potency entry in experiment [1], in [6], in [4], in [7], in [8] and in experiment [9] was “inactive” throughout. The Potency result with Aromatase (Homo sapiens) is “inactive”. The molecule was called inactive in experiment [3] and in [5].

With `[O-][Cl+2]([O-])O`, the Potency entry in experiment [1], in [6], in experiment [4], in experiment [7], in experiment [8] and in experiment [9] was “inactive” in each case. For the same molecule, the Potency result in the experiment with Aromatase (Homo sapiens) was “inactive”. In [5], the molecule was called inactive.

Regarding `CCNc1nc(NC(C)(C)C)nc(SC)n1`, the Potency result in experiment [1], in experiment [6], in experiment [4], in experiment [7], in experiment [8] and in experiment [9] was “inactive” each time. The Potency result with Aromatase (Homo sapiens) was “inactive”. Besides, the call in [3] and in experiment [5] was inactive.

On to `C#CC(C)(C)NC(=O)c1cc(Cl)cc(Cl)c1`, for which the Potency result (in experiment [1]; in experiment [2]; in [4]; with Aromatase (Homo sapiens)) was “inactive” throughout. The molecule was classed as inactive in experiment [3] and in [5].

With `CCNc1nc(NC(C)C)nc(SC)n1`, the Potency result (in experiment [1]; in experiment [2]; in experiment [4]; with Aromatase (Homo sapiens)) was “inactive” each time. Besides, the call in experiment [3] and in experiment [5] was inactive.

For the molecule `CCN(CC)CCO`, the Potency result (in [1]; in experiment [2]; in experiment [4]; with Aromatase (Homo sapiens)) was “inactive” throughout. The outcome in experiment [3] and in experiment [5] was inactive.

In the case of `Clc1ccccc1Cl`, the Potency result (in [1]; in experiment [2]; in experiment [4]; in the experiment with Aromatase (Homo sapiens)) was “inactive” in each case. Moreover, the outcome in [3] and in [5] was inactive.

With `O=c1[nH]c(=O)[nH]c(=O)[nH]1`, the Potency result (in experiment [1]; in experiment [2]; in experiment [4]; with Aromatase (Homo sapiens)) was “inactive” each time. The result in experiment [3] and in experiment [5] was inactive.

For `CCC[N+](=O)[O-]`, the Potency entry (in [1]; in experiment [2]; in experiment [4]; with Aromatase (Homo sapiens)) was “inactive” in each case. The molecule was called inactive in experiment [3] and in experiment [5].

`C[C@]12CC[C@H]3[C@@H](CC[C@@]45O[C@@H]4C(O)=C(C#N)C[C@]35C)[C@@H]1CC[C@@H]2O`: the Potency entry (in experiment [4]; with Aromatase (Homo sapiens)) was “inactive” each time. The call in experiment [5] was inactive.

With `NCC(O)c1ccc(O)cc1` (stereo unspecified), the Potency result (in [1]; in experiment [2]; in experiment [4]; with Aromatase (Homo sapiens)) was “inactive” each time. For the same molecule, the call in [3] and in experiment [5] was inactive.

As for `CCC(C)(CC)c1cc(NC(=O)c2c(OC)cccc2OC)on1`, the Potency result (in experiment [1]; in experiment [4]; with Aromatase (Homo sapiens)) was “inactive” throughout. Besides, the Potency in experiment [2] was 54.6 µM (active). The call in experiment [3] and in experiment [5] was inactive.

As to `CN=C=S`, the Potency result in experiment [2], in experiment [6], in experiment [4], in experiment [7], in [8] and in [9] was “inactive” each time. Besides, in the experiment with Aromatase (Homo sapiens), the Potency entry was “inactive”. Further, the molecule was classed as inactive in experiment [3] and in experiment [5].

`CC(C)NC(=O)N1CC(=O)N(c2cc(Cl)cc(Cl)c2)C1=O`: the Potency result in [2], in experiment [6], in experiment [4], in experiment [7], in experiment [8] and in experiment [9] was “inactive” in each case. For the same molecule, the Potency entry with Aromatase (Homo sapiens) was “inactive”. For the same molecule, the molecule was classed as inactive in experiment [3] and in experiment [5].

Turning to `CN(C)[C@@H]1C(=O)C(C(N)=O)=C(O)[C@@]2(O)C(=O)C3=C(O)c4c(O)cccc4[C@@](C)(O)[C@H]3C[C@@H]12`, the Potency entry (in experiment [1]; in [2]; in [4]; with Aromatase (Homo sapiens)) was “inactive” throughout. The molecule was classed as inactive in experiment [3] and in experiment [5].

Consider `CON(C)C(=O)Nc1ccc(Cl)c(Cl)c1`, for which the Potency result (in [1]; in [6]; in [4]; in experiment [7]; in experiment [8]; with Aromatase (Homo sapiens)) was “inactive” each time. Also, the outcome in experiment [3] and in experiment [5] was inactive.

Take `Cc1cccc([N+](=O)[O-])c1`: the Potency result in [1], in experiment [6], in experiment [4], in experiment [8] and in [9] was “inactive” each time. The result in [5] was inactive.

Regarding `CC(C)(Cl)Cl`, the Potency result (in experiment [1]; in experiment [2]; in experiment [4]; in the experiment with Aromatase (Homo sapiens)) was “inactive” in each case. Further, the molecule was classed as inactive in experiment [3] and in experiment [5].

Consider `CC(NC(C)(C)C)C(=O)c1cccc(Cl)c1` (stereo unspecified), for which the Potency entry (in [1]; in [2]; in experiment [4]; in the experiment with Aromatase (Homo sapiens)) was “inactive” throughout. Also, the molecule was classed as inactive in experiment [3] and in [5].

Turning to `C=CCO`, the Potency entry (in experiment [1]; in experiment [4]; in the experiment with Aromatase (Homo sapiens)) was “inactive” in each case. The result in experiment [5] was inactive.

On to `CCc1cccc(C)c1N(C(=O)CCl)C(C)COC` (stereo unspecified), for which the Potency entry in [1] and in experiment [4] was “inactive” in each case. In experiment [5], the call was inactive.

Regarding `CN1C(=O)CN=C(c2ccccc2)c2cc(Cl)ccc21`, the Potency result in [1] and in [4] was “inactive” throughout. Also, the result in [3] and in experiment [5] was inactive.

Turning to `CC(C)C#N`, the Potency entry (in [1]; in [2]; in [4]; with Aromatase (Homo sapiens)) was “inactive” throughout. The result in experiment [3] and in [5] was inactive.

For `CCCN(CCC)c1c([N+](=O)[O-])cc(C(F)(F)F)cc1[N+](=O)[O-]`, the call in [3] and in experiment [5] was inactive. Further, the Potency result (in [6]; in experiment [4]; in [7]; in experiment [8]; in experiment [9]; with Aromatase (Homo sapiens)) was “inactive” throughout.

In the case of `C=CC(N)=O`, the Potency entry in experiment [1], in experiment [6], in experiment [4], in experiment [7], in [8] and in experiment [9] was “inactive” each time. Also, in the experiment with Aromatase (Homo sapiens), the Potency entry is “inactive”. Besides, the result in experiment [5] was inactive.

In the case of `COc1ccc2c3c1O[C@H]1[C@@H](O)C=C[C@H]4[C@@H](C2)N(C)CC[C@@]341`, the Potency result in [1], in experiment [6], in experiment [4], in [7], in [8] and in experiment [9] was “inactive” in each case. Moreover, the Potency result with Aromatase (Homo sapiens) is “inactive”. For the same molecule, the outcome in experiment [3] and in [5] was inactive.
